Results published in PubChem BioAssay (NCI).
About 83,000 compounds went through this panel and 20% of them were active in at least one assay; those are over-represented in the sample as a whole.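 96-well plates, one dose, 48 hours. Percent growth reported; active if below 10.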 The source made the active and inactive calls.

Assays:
Assay in all cases: NCI-60 one-dose screen, 48 h (100 = growth as untreated, 0 = no growth, -100 = all killed)
Conditions in all cases: 10 µM unless noted
NCI-H23 lung = tested on: NCI-H23 lung
NCI-H226 lung = tested on: NCI-H226 lung
NCI-H322M lung = tested on: NCI-H322M lung
HOP-62 NSCLC = tested on: HOP-62 NSCLC
NCI-H460 lung = tested on: NCI-H460 lung
HOP-92 NSCLC = tested on: HOP-92 NSCLC
NCI-H522 lung = tested on: NCI-H522 lung
A549/ATCC NSCLC = tested on: A549/ATCC NSCLC
786-0 renal = tested on: 786-0 renal
COLO 205 colon = tested on: COLO 205 colon
DU-145 prostate = tested on: DU-145 prostate
K-562 leukemia = tested on: K-562 leukemia
MALME-3M melanoma = tested on: MALME-3M melanoma
MDA-MB-231 breast = tested on: MDA-MB-231 breast
RXF 393 renal = tested on: RXF 393 renal
SF-268 CNS = tested on: SF-268 CNS
SF-295 CNS = tested on: SF-295 CNS
SF-539 CNS = tested on: SF-539 CNS
UACC-257 melanoma = tested on: UACC-257 melanoma
M14 melanoma = tested on: M14 melanoma

Measured: growth

CN1CCN(Cc2ccc(NC(=O)c3cccc(C#Cc4cnc(N)c5ncccc45)c3F)cc2C(F)(F)F)CC1
active: NCI-H460 lung -71.8% | NCI-H522 lung -9.1% | 786-0 renal -88.2% | DU-145 prostate -72.4% | K-562 leukemia -19.7% | MALME-3M melanoma -78.9% | MDA-MB-231 breast -74.2% | RXF 393 renal -76.5% | SF-539 CNS -29% | UACC-257 melanoma -61.6% | M14 melanoma -76.4%
inactive: NCI-H23 lung 61.4% | NCI-H226 lung 19.3% | NCI-H322M lung 46.7% | HOP-62 NSCLC 49.4% | HOP-92 NSCLC 26.5% | A549/ATCC NSCLC 38.2% | COLO 205 colon 42.5% | SF-268 CNS 67.2% | SF-295 CNS 85.3%

CC(OC(=O)Nc1cccc(Cl)c1)C(=O)O (stereo not given)
inactive: NCI-H23 lung 97.9% | NCI-H226 lung 96.4% | NCI-H322M lung 101% | HOP-62 NSCLC 86.7% | NCI-H460 lung 108% | HOP-92 NSCLC 92.2% | NCI-H522 lung 80.9% | A549/ATCC NSCLC 99.1% | 786-0 renal 96% | COLO 205 colon 113% | DU-145 prostate 113% | K-562 leukemia 92.3% | MALME-3M melanoma 116% | MDA-MB-231 breast 109% | RXF 393 renal 98.4% | SF-268 CNS 99.6% | SF-295 CNS 75.3% | SF-539 CNS 99.1% | UACC-257 melanoma 91.5% | M14 melanoma 95.5%

CN1CCN(Cc2ccc(NC(=O)c3cncc(C#Cc4ccc(N)nc4)c3)cc2C(F)(F)F)CC1
inactive: NCI-H23 lung 17.4% | NCI-H322M lung 25.9% | NCI-H522 lung 23.1% | A549/ATCC NSCLC 16.2% | 786-0 renal 21.6% | DU-145 prostate 21.4% | SF-268 CNS 15.8% | SF-295 CNS 11.5% | UACC-257 melanoma 11.8%
active: NCI-H226 lung -47.3% | HOP-62 NSCLC 8.59% | NCI-H460 lung 6.66% | HOP-92 NSCLC -25.5% | COLO 205 colon -20.4% | K-562 leukemia 1.27% | MALME-3M melanoma -70.3% | MDA-MB-231 breast -46.3% | RXF 393 renal -6.03% | SF-539 CNS -39.8% | M14 melanoma -37%

COc1cc2nccc(Oc3ccc(NC(=O)C4(C(=O)Nc5ccc(F)cc5)CC4)cc3)c2cc1Oc1ccc(N)cn1
inactive: NCI-H23 lung 49.3% | NCI-H226 lung 36.5% | NCI-H322M lung 49.4% | HOP-62 NSCLC 51.2% | NCI-H460 lung 31% | NCI-H522 lung 51.3% | A549/ATCC NSCLC 22.7% | 786-0 renal 39.1% | DU-145 prostate 49.5% | MALME-3M melanoma 43.1% | MDA-MB-231 breast 42.7% | RXF 393 renal 11.5% | SF-268 CNS 36.8% | UACC-257 melanoma 34% | M14 melanoma 39.8%
active: HOP-92 NSCLC -11.5% | COLO 205 colon 8.91% | K-562 leukemia 3.07% | SF-295 CNS 0.157% | SF-539 CNS 5.06%

Nc1nc(N)c2c(n1)NC(c1sc(Cl)nc1Cl)CC(c1ccccc1)=N2 (stereo not given)
active: NCI-H522 lung 9.11%
inactive: NCI-H23 lung 76.4% | NCI-H226 lung 73.6% | NCI-H322M lung 101% | HOP-62 NSCLC 41.9% | NCI-H460 lung 26.8% | HOP-92 NSCLC 48.7% | A549/ATCC NSCLC 43.1% | 786-0 renal 62% | COLO 205 colon 46.7% | DU-145 prostate 75.1% | K-562 leukemia 17.5% | MALME-3M melanoma 26.8% | MDA-MB-231 breast 47.8% | RXF 393 renal 43.8% | SF-268 CNS 53.6% | SF-295 CNS 35.2% | SF-539 CNS 35.4% | UACC-257 melanoma 68.6% | M14 melanoma 26.2%

NNC(=O)Cc1ccccc1
inactive: NCI-H23 lung 93.2% | NCI-H226 lung 78.2% | NCI-H322M lung 74.2% | HOP-62 NSCLC 92.2% | NCI-H460 lung 94.7% | NCI-H522 lung 77.6% | A549/ATCC NSCLC 86.3% | 786-0 renal 92.1% | COLO 205 colon 112% | DU-145 prostate 104% | K-562 leukemia 56.6% | MALME-3M melanoma 99.7% | MDA-MB-231 breast 83.7% | RXF 393 renal 126% | SF-268 CNS 86.4% | SF-295 CNS 79.7% | SF-539 CNS 92.5% | UACC-257 melanoma 122% | M14 melanoma 74.5%
active: HOP-92 NSCLC -17.8%

COc1ccc(C2CC(c3cccc(Nc4ccnc5cc(Cl)ccc45)c3)=NN2c2ccc(Cl)cc2)cc1 (stereo not given)
active: SF-539 CNS -31.5%
inactive: NCI-H23 lung 84.4% | NCI-H226 lung 83.6% | NCI-H322M lung 72.4% | HOP-62 NSCLC 88.7% | NCI-H460 lung 47.6% | HOP-92 NSCLC 68.5% | NCI-H522 lung 90.4% | A549/ATCC NSCLC 70.6% | 786-0 renal 74.4% | COLO 205 colon 73.9% | DU-145 prostate 79.2% | K-562 leukemia 12.8% | MALME-3M melanoma 74.6% | MDA-MB-231 breast 75.5% | RXF 393 renal 105% | SF-268 CNS 55.1% | SF-295 CNS 30.7% | UACC-257 melanoma 70.7% | M14 melanoma 28.3%

CC(=O)OC1Oc2cc(C)c(C)cc2-c2oc(=O)c(-c3cc4ccccc4oc3=O)cc21 (stereo not given)
inactive: NCI-H23 lung 85.6% | NCI-H226 lung 124% | NCI-H322M lung 126% | HOP-62 NSCLC 109% | NCI-H460 lung 108% | HOP-92 NSCLC 88.3% | NCI-H522 lung 82.9% | A549/ATCC NSCLC 113% | 786-0 renal 79.7% | COLO 205 colon 121% | DU-145 prostate 89.7% | K-562 leukemia 106% | MALME-3M melanoma 107% | MDA-MB-231 breast 92.4% | SF-268 CNS 61.3% | SF-295 CNS 76% | SF-539 CNS 88.4% | UACC-257 melanoma 117% | M14 melanoma 96.3%
active: RXF 393 renal -1.16%
